“And” between values parts separate entries of the source, which are not always exact repeats. Equal values may be shown once. Inconclusive results are not listed. The source holds several records for some structures; these can differ, active in one and inactive in another. The source made the active and inactive calls. Unless noted, calls follow the shape of the dose curve; as a rule, active = well fitted curve in the direction sought with a large enough effect in the repeat runs; inconclusive = weak or mixed curves; inactive = no such curve, though single readings can be large; an effect the other way counts as inactive or inconclusive.
How the values were obtained:
[1] = qHTS assay for small molecule agonists of the p53 signaling pathway (AID 651631; calls by dose curve; also: nearly all actives have a fitted effect of over 15% in size); details: HCT-116 p53RE-bla reporter, beta-lactamase FRET ratio, 16 h; series mostly up to 73.3 µM
In short: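 p53RE-bla HCT-116 cells; compounds 16 h, 37 °C; LiveBLAzer B/G FRET substrate 2 h RT; fluorescence intensity read-out, qHTS format.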

[2] = qHTS assay for small molecules that induce genotoxicity in human embryonic kidney cells expressing luciferase-tagged ATAD5 (AID 651632); details: HEK293T ATAD5-luciferase induction, 16 h; series mostly up to 83.3 µM; also: nearly all actives have a fitted effect of over 15% in size
In short: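 Increased luciferase signal from ATAD5-tagged reporter cells indicates DNA-damage-driven ATAD5 induction. HEK293T cells are treated for 16 hr at 37C before detection with Amplite.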

[3] = qHTS assay for small molecule agonists of the p53 signaling pathway - cell viability (AID 651633; calls by dose curve; also: nearly all actives have a fitted effect of over 30% in size); details: p53RE-bla HCT-116 viability, ATP luminescence, 16 h; series mostly up to 83.3 µM
In short: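 Viability counter-read: CellTiter-Glo luminescence (30 min, room temperature) in the same p53RE-bla plates. These plates had been exposed to compounds for 16 h at 37 C.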

[4] = qHTS assay for small molecules that induce genotoxicity in human embryonic kidney cells expressing luciferase-tagged ATAD5 - cell viability (AID 651634; calls by dose curve; also: nearly all actives have a fitted effect of over 25% in size); details: HEK293T ATAD5-luc cells viability, CellTiter-Fluor, 15.5 h; series mostly up to 83.3 µM
In short: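 Cytotoxicity counterscreen in HEK293T cells bearing an ATAD5-luciferase reporter: live-cell protease activity measured by CellTiter-Fluor fluorescence after 15.5 hr compound exposure.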

[5] = qHTS assay for small molecule disruptors of the mitochondrial membrane potential - cell viability (AID 720634; calls by dose curve;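 also: human HepG2 liver cancer cells; nearly all actives have a fitted effect of over 20% in size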); details: HepG2 viability, ATP luminescence (CellTiter-Glo), 1 h; series mostly up to 83.2 µM
In short: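 After overnight attachment at 37 C, HepG2 cells received compound or DMSO vehicle for 1 hr. Viability is then taken from ATP-driven luminescence following a 30 min room-temperature CellTiter-Glo step.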

[6] = qHTS assay for small molecule disruptors of the mitochondrial membrane potential (AID 720635); details: HepG2 mitochondrial membrane potential, Mito-MPS dye ratio; series mostly up to 83.2 µM; also: potency is read from the fitted curve at half-maximal effect
In short: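 Mitochondrial membrane potential tracked with Mito-MPS dye, red aggregates (ex 540/em 590 nm) against green monomers (ex 490/em 535 nm). Compound treatment 1 hr at 37C, dye 30 min in HepG2.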

[7] = qHTS assay to test for compound auto fluorescence at 590 nm (red) in HepG2 cells (AID 720674); details: HepG2 autofluorescence, red 540/590 nm, 1 h; series mostly up to 91.3 µM
In short: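 1 hr compound incubation on HepG2 cells, 37 C, 5% CO2; plate read ex 540 nm / em 590 nm; intensities reported as Rose Bengal sodium equivalents.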

[8] = qHTS assay to test for compound auto fluorescence at 535 nm (green) in HepG2 cells (AID 720675); details: green autofluorescence 485/535 nm, 1 h; series mostly up to 91.3 µM
[9] = qHTS assay to test for compound auto fluorescence at 460 nm (blue) in HEK293 cells (AID 720678); details: blue autofluorescence 405/460 nm; series mostly up to 91.3 µM
In short: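 Triamterene serves as the blue fluorophore standard. Compound signal at 405/460 nm is read in HEK293 wells (2,000 cells, 10% dialyzed FBS) after overnight treatment at 37C.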

[10] = qHTS assay to test for compound auto fluorescence at 590 nm (red) in HEK293 cells (AID 720679); details: red autofluorescence 540/590 nm; series mostly up to 91.3 µM
In short: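 We plated HEK293 cells in 10% dialyzed FBS medium, let them adhere for 4-5 hr, then added 23 nL compound. Overnight at 37C and 5% CO2 preceded fluorescence measurement at 540/590nm.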

Measured: Potency

CCC(O)OCCCOC (configuration not stated)
inactive: all assays above

O=P(OC(CCl)CCl)(OC(CCl)CCl)OC(CCl)CCl
active: [6] 61.1 µM
inactive: all other assays above

ON=C1CCCCC1
inactive: all assays above

CCCCCCCCCCCCS
inactive: all assays above

O=C(CC(C(=O)OC1CCCCC1)S(=O)(=O)O)OC1CCCCC1 (configuration not stated)
inactive: all assays above

c1ccc2scnc2c1
inactive: all assays above

O=S1(=O)CC=CC1
not listed: [9]
inactive: all other assays above

Fc1ccc(Br)cc1
inactive: all assays above

O=c1[nH]nnc2ccccc12
inactive: all assays above

CCCCC(CC)COC(=O)CS (configuration not stated)
inactive: all assays above

CC(=O)Nc1cccc(O)c1
inactive: all assays above

COc1ccc(Nc2ccccc2)c(C)c1
inactive and 48.6 µM (active): [6]
inactive: all other assays above

O=C(O)c1ccc2c(c1)C(=O)OC2=O
inactive: all assays above

CN(C)CCCN
inactive: all assays above

CC(C)CC(=O)CC(C)C
inactive: all assays above

O=c1[nH]c(=O)n([C@H]2C[C@H](O)[C@@H](CO)O2)cc1Br
inactive: all assays above

C[C@H]1C[C@H]2[C@@H]3CCC4=CC(=O)C=C[C@]4(C)[C@@]3(F)[C@@H](O)C[C@]2(C)[C@@]1(O)C(=O)CO
inactive: all assays above

O=S(=O)(O)c1ccc2ccccc2c1
not listed: [9]
inactive: all other assays above

O=C(O)CC(C(=O)O)C(CC(=O)O)C(=O)O (configuration not stated)
inactive: all assays above

c1c[nH]cn1
inactive: all assays above

CCCCOC(=O)COc1ccc(Cl)cc1Cl
inactive: all assays above

CCC(O)OC(O)CC (configuration not stated)
inactive: all assays above

O=C(O)c1ccc(C(=O)O)cc1
not listed: [9]
inactive: all other assays above

CCc1cccc(C)c1N
inactive: all assays above

Cc1cccc(O)c1
inactive: all assays above

CC(=O)CC(=O)Nc1ccccc1C
inactive: all assays above

O=C(O)c1cc(=O)c2c(OCC(O)COc3cccc4oc(C(=O)O)cc(=O)c34)cccc2o1
inactive: all assays above

CC(=O)c1ccccc1
inactive: all assays above

c1ccc(OCCOc2ccccc2)cc1
active: [6] 24.3 µM
inactive: all other assays above

CC1CCC2CC1C2(C)C (configuration not stated)
inactive: all assays above

O=C1CCC(N2C(=O)c3ccccc3C2=O)C(=O)N1 (configuration not stated)
inactive: all assays above

C=C(C)C(=O)OCCOCCOCCOC(=O)C(=C)C
not listed: [9]
inactive: all other assays above

Cc1ccc(N(C)C)cc1
inactive: all assays above

CC(O)COCC(C)O (configuration not stated)
inactive: all assays above

CC(C)(N)CO
inactive: all assays above

c1ccc2c(c1)ccc1ccccc12
active: [6] 59.5 µM
inactive: all other assays above

CCCCCCCC(=O)OC
inactive: all assays above

CCCCCC(N)=O
inactive: all assays above

CCOC(=O)NNc1nncc2ccccc12
not listed: [6]
inactive: all other assays above

CC(C)(C)[C@@H](O)[C@@H](Cc1ccc(Cl)cc1)n1cncn1
not listed: [6]
inactive: all other assays above

CCCC(C)=O
not listed: [9]
inactive: all other assays above

FC(F)(F)c1ccc(Cl)c(Cl)c1
not listed: [9]
inactive: all other assays above

CN(C)CCC(c1ccc(Cl)cc1)c1ccccn1 (configuration not stated)
not listed: [2]
inactive: all other assays above

Cc1ccc(S(N)(=O)=O)cc1
not listed: [9]
inactive: all other assays above

CCCCCCCCCC
not listed: [9]
inactive: all other assays above

C=C(C)C(=O)O[C@H]1C[C@@H]2CC[C@@]1(C)C2(C)C
not listed: [9]
inactive: all other assays above

CSCCC=O
not listed: [9]
inactive: all other assays above

CCCCCCCCCCCCc1ccccc1
not listed: [2]
inactive: all other assays above

CC(=O)OCC(=O)[C@@]12N=C(C)O[C@@H]1C[C@H]1[C@@H]3CCC4=CC(=O)C=C[C@]4(C)[C@H]3[C@@H](O)C[C@@]12C
not listed: [2] | [6]
inactive: all other assays above

OCCOCCOCCO
not listed: [9]
inactive: all other assays above

Cc1cnc(C(=O)NCCc2ccc(S(=O)(=O)NC(=O)NC3CCCCC3)cc2)cn1
not listed: [6]
inactive: all other assays above

Reference: PubChem BioAssay (Tox21)
